Screening data deposited in PubChem by National Center for Advancing Translational Sciences (NCATS).
VDR inh: inhibitors of human vitamin D receptor. VDR-SRC2-3 peptide fluorescence polarization, 2 h. Potency, µM, without a hit: max response, negative = inhibition, most hits filed as inhibitors. actives 0.93% (n = 400,000). AID 504847; note: potency is the fitted concentration of half-maximal effect
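Two reagent solutions held at 4 deg C in the dark were dispensed, compounds pinned at 23 nl, and the mixture incubated 2 h at room temperature. Read-out: fluorescence polarization of VDR–SRC2-3 peptide binding.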
PLK1 PBD block: inhibitors of human PLK1 polo-box domain binding; P53350; Plk1 PBD binding of FITC phosphopeptide, fluorescence polarization; Potency, µM, without a hit: max response, negative = inhibition, hits mostly inhibitors; actives 2.8% (n = 360,000); note: potency is the fitted concentration of half-maximal effect; series mostly up to about 57 µM; nearly all actives have a fitted effect of over 65% in size
GALK inhibitor: inhibitors of human galactokinase. P51570. Purified GALK, Kinase-Glo residual ATP luminescence. Potency, µM (series often up to 57.5 µM), without a hit: top-dose activity change, negative = inhibition, actives largely listed as inhibitors. actives 0.007% (n = 270,000); note: potency is the fitted concentration of half-maximal effect
Target sequence (P51570 whole entry, looked up): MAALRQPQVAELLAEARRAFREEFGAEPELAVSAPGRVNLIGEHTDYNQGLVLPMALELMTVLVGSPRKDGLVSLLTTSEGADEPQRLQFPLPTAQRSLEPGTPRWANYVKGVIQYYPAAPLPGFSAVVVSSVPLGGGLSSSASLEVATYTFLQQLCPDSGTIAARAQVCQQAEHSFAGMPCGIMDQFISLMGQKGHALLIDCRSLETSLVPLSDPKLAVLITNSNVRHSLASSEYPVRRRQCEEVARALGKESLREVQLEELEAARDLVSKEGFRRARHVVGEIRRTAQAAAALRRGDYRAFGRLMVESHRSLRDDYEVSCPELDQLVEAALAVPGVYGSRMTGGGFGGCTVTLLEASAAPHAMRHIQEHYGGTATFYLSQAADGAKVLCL
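Galactose (100 uM) and ATP (35 uM) were turned over by 5 nM GALK for 1 h at RT. Kinase-Glo Plus then converted the remaining ATP into a luminescent signal.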
FBPA coupling cs: coupling enzyme interference in Giardia aldolase counter-screen; coupling enzyme system counterscreen, AmpLite Red fluorescence; actives 0.67% (n = 290,000); activity change, negative = inhibition, % at 58.2 µM, hits read low; in the data active = activity change below about -30%
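Coupling enzymes only (glyceraldehyde-3-phosphate) + compound, at 57.5 uM final, 10 min RT; add substrate/coupling/AmpLite Red mix, 20 min RT; fluorescence ex 525/em 598 nm. Actives flag coupling-system interference.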
USP2a inh: inhibitors of human ubiquitin-specific protease USP2a. USP2 core, Ub-CHOP2 coupled fluorogenic reporter, 485/531. Potency, µM (titrated, usually from 38.3 µM), inactives show top-dose activity change, negative = inhibition, usual class: inhibitors. actives 0.01% (n = 330,000). AID 463254;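 note: potency is the fitted concentration of half-maximal effect; plate controls were DMSO wells for no effect and full inhibition by NEM control for full effect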
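USP2 core (10nM final) preincubated 30min RT with compound in 20mM Tris-HCl pH 8.0, 2mM CaCl2, 2mM beta-mercaptoethanol, 0.05% CHAPS; 25nM Ub-CHOP2 plus 25nM reporter substrate added, fluorescence (Ex485/Em531) read after 60min.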
USP1-UAF1 inh: inhibitors of human USP1/UAF1 deubiquitinase | O94782 | recombinant USP1/UAF1, Ub-Rhodamine cleavage fluorescence | Potency, µM (titrated, usually from 57.1 µM), without a hit: at the top dose activity change, negative = inhibition, usual class: inhibitors | actives 0.23% (n = 390,000); note: potency is the fitted concentration of half-maximal effect; nearly all actives have a fitted effect of over 60% in size
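USP1/UAF1 complex (1 nM) preincubated 15 min at room temperature with compound, then Ub-Rho substrate (150 nM final) added. Kinetic fluorescence at 480/540 nm over 6 reads at 60 s intervals; 50 mM HEPES pH 7.8, 0.5 mM EDTA, 0.1 mg/ml BSA, 1 mM TCEP, 0.01% Tween-20.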
Numbers without * were called inactive; ? = inconclusive; . = not tested or not shown; ! = a repeat was not active. Rows were chosen to be rich in hits. Some 3.2% of all compounds tested hit in one or more screens of this group. Unless noted, calls come from the whole dose curve; as a rule, active = well fitted curve in the direction sought with a large enough effect; inconclusive = small, poorly fitted or top-dose-only effect, or another doubt; inactive = no such curve, though single readings can be large; an effect the other way counts as inactive or inconclusive. Unless noted, % is set by controls: 0 for no effect and ±100 for the full control effect.

SMILES	VDR inh	PLK1 PBD block	GALK inhibitor	FBPA coupling cs	USP2a inh	USP1-UAF1 inh
CC(C)NC(=O)C(C)n1cccc1C(=O)c1ccccc1 (stereo unspecified)	13.3%	-0.5%	2.9%	0.3	0.7%	-5.9%
CCCOc1ccc(/C=C/c2[nH]c(=O)[nH]c(=O)c2[N+](=O)[O-])cc1OCC	-13.0%	-1.1%	1.3%	13.9	7.1%	-11.0%
CCOC(=O)c1c(C)oc2c1c(C(c1cccnc1)N1CCCCC1)c(O)c1ccccc12 (stereo unspecified)	-16.8%	11.9µM*	0.5%	-36.3*	1.1%	-1.9%
O=C(CNC(=O)c1ccccc1)OCC(=O)c1ccccc1Cl	-1.7%	-8.8%	6.5%	.	-0.7%	-15.4%
CNS(=O)(=O)c1cc(C(=O)O)ccc1OC	?	26.7µM*	-2.1%	0.7	3.1%	-10.0%
COc1ccc(CN2CCN(C(=O)c3cccnc3)CC2)cc1Br	-2.0%	-2.8%	2.0%	0.0	2.3%	-8.5%
COc1ccc(NC2=C(Cl)C(=O)N(c3ccccc3)C2=O)c(OC)c1	-8.7%	?	-2.3%	-0.3	7.0%	-20.2%
CCc1nc(N2CCCCC2)c2oc3ccccc3c2n1	-2.7%	-4.5%	0.9%	4.8	.	-15.8%
Cc1nc(N(C)C)c2sc(=S)n(-c3ccccc3)c2n1	-14.1%	26.7µM*	0.0%	4.4	1.7%	-13.5%
O=[N+]([O-])C1=CC=C2C(=NC3(CCCCC3)N2O)C1=NC1CCCCC1	8.8%	-12.0%	7.4%	-20.7	0.2%	0.5%
COc1ccc(-n2c(=O)c(-c3ccc(Cl)cc3)nc3cnc(N4CCOCC4)nc32)cc1	39.8µM*	.	.	-3.1	.	.
COc1cc(/C=C2\SC(c3ccc(C)cc3)=NC2=O)ccc1O	?	-23.8%	6.6%	-0.6	-0.8%	-11.4%
COc1ccc(OC)c(CCNC(=O)C(C)n2nc(C)c3c(C)n(-c4ccc(C)cc4)nc3c2=O)c1 (stereo unspecified)	2.6%	-8.5%	-3.5%	1.2	4.1%	-9.6%
Cc1cc(C)c(NC(=S)N(CCN(C)C)Cc2cccs2)c(C)c1	8.6%	-5.4%	-0.5%	-7.7	-5.4%	-12.4%
Cc1cc(F)ccc1S(=O)(=O)Nc1ncnc2sccc12	-9.6%	21.2µM*	1.1%	4.1	1.0%	-20.0%
O=C1c2ccccc2NC(c2ccccc2Br)N1CCCN1CCOCC1 (stereo unspecified)	9.5%	0.7%	-4.9%	5.4	-1.7%	-1.6%
CC(C)c1ccc(C2c3[nH]c4ccccc4c3C[C@H]3C(=O)N(c4ccccc4C(=O)N4CCC[C@@H]4C(=O)O)C(=O)N23)cc1 (stereo partly specified)	-1.0%	42.3µM*	.	3.1	1.0%	-19.3%
COc1ccc(N=Cc2cc(Cl)ccc2O)cc1Cl	-14.5%	-8.7%	-0.8%	1.6	-0.8%	-11.8%
CCOC(=O)CSc1nnc(C)c(=O)[nH]1	3.8%	-9.4%	0.0%	0.1	-0.5%	5.2%
CC1(C)CC[C@]2(C(=O)n3ccnc3)CC[C@]3(C)[C@H](C(=O)C=C4[C@@]5(C)C=C(C#N)C(=O)C(C)(C)[C@@H]5CC[C@]43C)[C@@H]2C1	44.7µM*	1.68µM*	.	.	.	-12.6%
CCN(CC)S(=O)(=O)c1ccc(-c2csc(C)n2)cc1	22.4µM*	9.47µM*	1.9%	5.1	2.8%	-17.8%
CCOc1nc(-c2ccccc2)c2cc(C)ccc2n1	-22.2%	2.6%	4.4%	1.7	-0.4%	-14.1%
CCOC(=O)c1c(C)oc2c1c(C(c1ccccc1)N1CCOCC1)c(O)c1ccccc12 (stereo unspecified)	-14.5%	-23.2%	-2.1%	-42.0*	4.4%	-11.1%
C#CCOCCOCCOCCNc1nc(N2CCOCC2)nc(N2CCN(C(=O)[C@H](Cc3cc4ccccc4[nH]3)n3cc([C@@H](N)Cc4ccc(O)cc4)nn3)CC2)n1	-19.1%	26.7µM*	-1.5%	0.7	3.0%	21.3%
COCOc1ccc(/C=C2/Oc3cc(OCOC)cc(OCOC)c3C2=O)c(OCOC)c1	-15.2%	-4.3%	.	.	.	-13.4%
SMILES	VDR inh	PLK1 PBD block	GALK inhibitor	FBPA coupling cs	USP2a inh	USP1-UAF1 inh
O=C(O)c1ccc(COc2c(F)c(F)cc(F)c2F)cc1	-3.8%	-5.4%	1.1%	20.8	-1.2%	-3.0%
O=C(c1ccc(-n2c(SCc3cccc(F)c3)nc3ccccc3c2=O)cc1)N1CCOCC1	?	26.7µM*	1.9%	0.7	2.1%	-17.5%
Cc1cccc(C)c1Nc1n[nH]c(=S)s1	.	?	.	.	.	-15.8%
COC(=O)c1cccc(Cn2c(Cl)c(/C=N/Nc3ccccc3C)sc2=O)c1	-24.1%	-4.0%	0.4%	-1.2	1.2%	-23.8%
COc1ccc(/C=C/C(=O)NCc2nc3ccccc3[nH]2)cc1OC	9.7%	-11.1%	-14.4%	1.0	-0.1%	-11.5%
CC(=O)OC/C=C(C)/C=C/C=C(C)/C=C/C1=C(C)CCCC1(C)C	39.8µM*!	.	.	2.9	.	.
CC(C)(C)NC(=O)C(=O)NCCC1=CCCCC1	-3.5%	21.2µM*	1.7%	5.2	-6.9%	-13.8%
O=c1[nH]cnc2scc(C3COc4ccccc4O3)c12 (stereo unspecified)	0.4%	1.0%	4.1%	4.1	-5.8%	-15.5%
CCN(C(=O)C(C)N1C(=O)/C(=C/c2ccco2)SC1=S)C1CCS(=O)(=O)C1 (stereo unspecified)	4.0%	18.9µM*	-0.3%	-22.4	3.5%	?
COC(=O)c1c(-c2cccs2)csc1NC(=O)COc1c(C)ccc(C)c1C	22.4µM*	.	.	.	.	-12.3%
CCCCCCSc1ccc([C@H]2N[C@@](CC(C)C)(C(=O)OC)[C@H]3C(=O)N(C)C(=O)[C@@H]23)cc1OC	-27.7%	21.2µM*	.	.	0.4%	-2.2%
O=C(CN(C1CCCCC1)S(=O)(=O)c1ccccc1)NCC1CCCO1 (stereo unspecified)	-3.4%	-0.8%	15.3%	4.6	0.8%	-9.0%
OC(CCc1cccc(Cl)c1)c1cccs1 (stereo unspecified)	?	21.2µM*	-2.6%	-1.5	-1.2%	-21.5%
O=C(CN(C(=O)C1COc2ccccc2O1)c1ccccc1)NCC1CCCO1 (stereo unspecified)	-8.0%	-2.4%	3.3%	-0.8	1.2%	-3.9%
CC1=NN(c2ccccc2)C(=O)C1(C)C	10.8%	-2.9%	-2.4%	-2.0	-1.1%	-7.6%
CC(=O)Nc1ccc(NC(=O)CCn2nnc3ccccc32)cc1	?	18.9µM*	0.5%	0.0	-1.4%	-2.7%
CC(=O)c1cccc(OCC(=O)c2cc(C)n(-c3cc(C)on3)c2C)c1	-16.1%	-11.5%	-1.4%	-33.5*	-4.1%	-8.7%
NC(=O)C1(N2CCCCC2)CCN(C(=S)Nc2ccc(S(N)(=O)=O)cc2)CC1	-9.6%	10.6µM*	5.5%	-18.5	-1.4%	-8.9%
O=C(NCc1ccc2c(c1)OCO2)c1nc(S(=O)(=O)Cc2ccccc2F)ncc1Cl	-11.0%	13.4µM*	-0.7%	2.1	1.9%	-28.3%
O=C(NCc1ccc(Cl)cc1)NCC(F)(F)F	-8.2%	29.9µM*	-0.2%	-1.6	3.8%	-17.6%
